# Values without a mark were called inactive.
# Legend:
# Assay in all cases: log2 ratio of Biotin-Ahx-Ub-VS probe labelling (fragment/DMSO); higher = less target engagement (more negative = stronger competition), active = hit call of the paper (q ≤ 0.05, log2 ratio ≤ -1)
# Details in all cases: compound concentration: 200 uM; treatment time: 3 h
# USP19 = target: T1, USP19 (UniProt O94966)
# T1 sequence (whole entry): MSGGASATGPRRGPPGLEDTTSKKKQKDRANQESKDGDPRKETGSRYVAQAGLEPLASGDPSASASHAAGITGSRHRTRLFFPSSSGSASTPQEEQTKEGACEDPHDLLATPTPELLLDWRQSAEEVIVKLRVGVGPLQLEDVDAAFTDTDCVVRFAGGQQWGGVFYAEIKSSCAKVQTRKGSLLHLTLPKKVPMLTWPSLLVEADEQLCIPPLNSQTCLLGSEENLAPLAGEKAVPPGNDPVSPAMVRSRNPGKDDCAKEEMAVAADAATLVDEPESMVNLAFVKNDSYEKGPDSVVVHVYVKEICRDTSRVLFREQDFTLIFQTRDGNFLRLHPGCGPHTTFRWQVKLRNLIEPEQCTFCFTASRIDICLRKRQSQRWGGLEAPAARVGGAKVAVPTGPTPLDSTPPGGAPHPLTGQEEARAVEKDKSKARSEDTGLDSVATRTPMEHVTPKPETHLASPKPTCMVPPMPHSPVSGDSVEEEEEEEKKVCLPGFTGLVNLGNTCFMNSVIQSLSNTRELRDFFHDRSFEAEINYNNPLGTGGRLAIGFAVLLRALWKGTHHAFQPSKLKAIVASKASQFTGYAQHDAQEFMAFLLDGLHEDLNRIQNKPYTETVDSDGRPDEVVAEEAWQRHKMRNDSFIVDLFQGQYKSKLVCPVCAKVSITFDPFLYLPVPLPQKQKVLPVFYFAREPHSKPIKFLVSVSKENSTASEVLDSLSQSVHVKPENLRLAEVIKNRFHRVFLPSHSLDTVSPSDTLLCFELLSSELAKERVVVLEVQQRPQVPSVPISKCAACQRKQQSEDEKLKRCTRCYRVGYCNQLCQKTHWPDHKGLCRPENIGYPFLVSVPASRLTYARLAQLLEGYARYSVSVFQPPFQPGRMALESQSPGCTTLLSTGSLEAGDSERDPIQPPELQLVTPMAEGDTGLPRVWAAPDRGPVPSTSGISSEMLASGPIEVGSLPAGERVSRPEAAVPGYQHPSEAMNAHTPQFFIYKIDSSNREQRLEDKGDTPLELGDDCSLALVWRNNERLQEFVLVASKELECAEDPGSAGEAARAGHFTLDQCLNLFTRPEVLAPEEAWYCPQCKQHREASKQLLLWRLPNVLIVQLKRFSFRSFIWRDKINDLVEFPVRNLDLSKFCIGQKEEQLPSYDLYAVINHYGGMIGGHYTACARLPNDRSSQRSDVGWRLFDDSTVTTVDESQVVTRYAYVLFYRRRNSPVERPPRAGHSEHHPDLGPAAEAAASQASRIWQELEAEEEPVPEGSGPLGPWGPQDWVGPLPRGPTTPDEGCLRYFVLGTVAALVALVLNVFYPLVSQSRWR
# Method in brief: (§1)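 HEK293T lysate in Tris/CHAPS/IGEPAL buffer with protease inhibitors (495 µg per sample) was given fragment at 200 µM or vehicle for 3 h, in triplicate. It then received Biotin-Ahx-Ub-VS at 0.5 µM final for 1 h. Labelled DUBs were NeutrAvidin-enriched, digested with LysC and trypsin, and run by diaPASEF LC-MS/MS. Values are average log2 fragment/vehicle ratios by unpaired t-test on global-median-normalised Spectronaut quantities of proteins with ≥2 unique peptides.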
# USP24 = USP24 (UniProt Q9UPU5)
# Chain of USP24 (Q9UPU5 whole entry): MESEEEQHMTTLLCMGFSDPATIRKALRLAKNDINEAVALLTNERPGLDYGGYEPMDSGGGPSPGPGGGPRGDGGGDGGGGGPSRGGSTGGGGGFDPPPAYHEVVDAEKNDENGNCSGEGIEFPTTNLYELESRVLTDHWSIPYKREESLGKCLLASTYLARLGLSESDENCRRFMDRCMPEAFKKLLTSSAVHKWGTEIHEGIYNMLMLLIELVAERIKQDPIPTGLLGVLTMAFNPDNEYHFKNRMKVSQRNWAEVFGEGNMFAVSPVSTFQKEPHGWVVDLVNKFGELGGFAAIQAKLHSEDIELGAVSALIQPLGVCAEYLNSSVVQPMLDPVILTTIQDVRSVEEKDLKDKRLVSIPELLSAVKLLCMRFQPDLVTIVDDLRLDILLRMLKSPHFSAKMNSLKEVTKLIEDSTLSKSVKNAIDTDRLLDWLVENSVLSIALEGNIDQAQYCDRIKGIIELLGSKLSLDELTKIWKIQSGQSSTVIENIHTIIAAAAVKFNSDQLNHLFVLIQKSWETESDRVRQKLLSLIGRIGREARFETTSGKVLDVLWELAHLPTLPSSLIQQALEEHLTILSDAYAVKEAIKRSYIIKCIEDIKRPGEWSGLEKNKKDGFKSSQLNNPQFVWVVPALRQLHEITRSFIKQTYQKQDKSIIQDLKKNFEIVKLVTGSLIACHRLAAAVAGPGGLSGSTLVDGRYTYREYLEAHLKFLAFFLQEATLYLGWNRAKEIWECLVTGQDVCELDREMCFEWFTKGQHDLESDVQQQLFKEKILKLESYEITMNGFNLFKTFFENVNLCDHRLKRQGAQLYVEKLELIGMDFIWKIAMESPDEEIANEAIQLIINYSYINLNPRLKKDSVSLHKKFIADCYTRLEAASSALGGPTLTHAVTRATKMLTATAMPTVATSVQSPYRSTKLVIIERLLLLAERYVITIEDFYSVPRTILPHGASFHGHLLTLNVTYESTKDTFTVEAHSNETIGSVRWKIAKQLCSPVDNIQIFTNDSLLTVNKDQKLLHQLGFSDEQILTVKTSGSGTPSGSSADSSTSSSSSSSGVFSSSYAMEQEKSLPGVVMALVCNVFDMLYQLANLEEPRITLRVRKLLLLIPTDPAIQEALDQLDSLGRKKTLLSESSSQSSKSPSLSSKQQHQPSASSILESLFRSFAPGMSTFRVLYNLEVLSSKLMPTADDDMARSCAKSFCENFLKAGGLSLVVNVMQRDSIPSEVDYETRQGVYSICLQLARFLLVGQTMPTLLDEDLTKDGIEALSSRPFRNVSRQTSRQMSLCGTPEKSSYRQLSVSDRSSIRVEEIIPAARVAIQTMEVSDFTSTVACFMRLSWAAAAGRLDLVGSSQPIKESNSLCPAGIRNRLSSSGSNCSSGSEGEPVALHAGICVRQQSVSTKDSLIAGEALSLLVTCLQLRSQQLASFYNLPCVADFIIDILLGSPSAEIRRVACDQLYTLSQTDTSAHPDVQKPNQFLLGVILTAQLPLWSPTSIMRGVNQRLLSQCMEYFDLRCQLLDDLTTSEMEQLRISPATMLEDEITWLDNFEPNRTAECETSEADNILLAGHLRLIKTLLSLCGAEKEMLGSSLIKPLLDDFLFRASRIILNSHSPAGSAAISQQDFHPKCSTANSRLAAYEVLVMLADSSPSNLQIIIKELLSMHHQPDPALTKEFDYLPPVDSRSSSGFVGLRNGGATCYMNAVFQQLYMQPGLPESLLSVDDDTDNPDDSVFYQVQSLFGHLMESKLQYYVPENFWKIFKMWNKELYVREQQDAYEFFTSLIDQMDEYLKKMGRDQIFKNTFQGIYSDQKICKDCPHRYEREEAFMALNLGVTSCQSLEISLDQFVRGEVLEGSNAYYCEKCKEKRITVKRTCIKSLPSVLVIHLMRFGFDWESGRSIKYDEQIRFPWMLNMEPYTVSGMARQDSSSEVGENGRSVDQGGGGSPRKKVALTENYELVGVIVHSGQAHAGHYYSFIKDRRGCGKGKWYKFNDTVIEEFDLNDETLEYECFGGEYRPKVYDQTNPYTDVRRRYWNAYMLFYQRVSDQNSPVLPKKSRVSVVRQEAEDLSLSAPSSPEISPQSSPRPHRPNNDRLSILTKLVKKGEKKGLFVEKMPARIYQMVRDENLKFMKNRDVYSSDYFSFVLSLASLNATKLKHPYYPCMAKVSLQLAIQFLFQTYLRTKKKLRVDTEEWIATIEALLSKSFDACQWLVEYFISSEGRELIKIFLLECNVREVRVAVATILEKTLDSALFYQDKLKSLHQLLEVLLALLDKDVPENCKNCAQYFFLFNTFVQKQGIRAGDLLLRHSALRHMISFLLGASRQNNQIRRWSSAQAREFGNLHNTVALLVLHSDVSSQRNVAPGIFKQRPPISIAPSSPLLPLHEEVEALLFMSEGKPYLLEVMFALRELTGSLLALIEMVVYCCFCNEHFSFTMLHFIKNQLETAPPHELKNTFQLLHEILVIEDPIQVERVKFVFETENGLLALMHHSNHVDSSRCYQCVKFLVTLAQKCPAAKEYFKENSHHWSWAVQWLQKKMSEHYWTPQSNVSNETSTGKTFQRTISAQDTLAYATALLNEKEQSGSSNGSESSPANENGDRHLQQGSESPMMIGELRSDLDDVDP
# Method in brief: as §1
# USP25 = target: T2, USP25 (UniProt Q9UHP3)
# T2 sequence (whole entry): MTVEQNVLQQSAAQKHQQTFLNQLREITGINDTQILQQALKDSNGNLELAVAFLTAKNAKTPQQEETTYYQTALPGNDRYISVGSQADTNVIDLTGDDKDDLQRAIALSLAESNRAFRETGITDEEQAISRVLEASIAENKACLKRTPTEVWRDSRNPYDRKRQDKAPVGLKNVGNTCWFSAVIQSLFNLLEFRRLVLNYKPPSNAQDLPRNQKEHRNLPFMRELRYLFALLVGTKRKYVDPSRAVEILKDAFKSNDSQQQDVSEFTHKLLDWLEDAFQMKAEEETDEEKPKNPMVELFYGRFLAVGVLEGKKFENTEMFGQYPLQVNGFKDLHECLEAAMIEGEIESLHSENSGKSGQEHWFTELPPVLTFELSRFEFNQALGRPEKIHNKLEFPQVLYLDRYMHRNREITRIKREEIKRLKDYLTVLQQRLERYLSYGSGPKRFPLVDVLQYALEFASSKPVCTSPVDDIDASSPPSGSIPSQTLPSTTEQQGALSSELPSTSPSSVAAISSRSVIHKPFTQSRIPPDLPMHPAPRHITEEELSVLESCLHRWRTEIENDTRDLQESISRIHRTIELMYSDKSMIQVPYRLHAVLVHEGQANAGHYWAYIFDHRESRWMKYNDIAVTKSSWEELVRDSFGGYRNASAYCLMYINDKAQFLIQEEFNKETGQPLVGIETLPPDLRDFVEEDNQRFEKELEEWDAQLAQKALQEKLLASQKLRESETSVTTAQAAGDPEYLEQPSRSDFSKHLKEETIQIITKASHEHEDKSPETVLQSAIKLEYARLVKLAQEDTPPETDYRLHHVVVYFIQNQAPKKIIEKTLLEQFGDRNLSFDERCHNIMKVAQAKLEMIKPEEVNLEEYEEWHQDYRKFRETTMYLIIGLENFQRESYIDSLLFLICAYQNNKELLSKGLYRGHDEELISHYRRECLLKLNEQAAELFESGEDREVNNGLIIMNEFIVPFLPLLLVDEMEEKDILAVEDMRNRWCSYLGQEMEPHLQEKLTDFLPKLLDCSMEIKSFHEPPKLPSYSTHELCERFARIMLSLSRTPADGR
# Method in brief: as §1
# USP28 = target: T3, USP28 (UniProt Q96RU2)
# T3 sequence (whole entry): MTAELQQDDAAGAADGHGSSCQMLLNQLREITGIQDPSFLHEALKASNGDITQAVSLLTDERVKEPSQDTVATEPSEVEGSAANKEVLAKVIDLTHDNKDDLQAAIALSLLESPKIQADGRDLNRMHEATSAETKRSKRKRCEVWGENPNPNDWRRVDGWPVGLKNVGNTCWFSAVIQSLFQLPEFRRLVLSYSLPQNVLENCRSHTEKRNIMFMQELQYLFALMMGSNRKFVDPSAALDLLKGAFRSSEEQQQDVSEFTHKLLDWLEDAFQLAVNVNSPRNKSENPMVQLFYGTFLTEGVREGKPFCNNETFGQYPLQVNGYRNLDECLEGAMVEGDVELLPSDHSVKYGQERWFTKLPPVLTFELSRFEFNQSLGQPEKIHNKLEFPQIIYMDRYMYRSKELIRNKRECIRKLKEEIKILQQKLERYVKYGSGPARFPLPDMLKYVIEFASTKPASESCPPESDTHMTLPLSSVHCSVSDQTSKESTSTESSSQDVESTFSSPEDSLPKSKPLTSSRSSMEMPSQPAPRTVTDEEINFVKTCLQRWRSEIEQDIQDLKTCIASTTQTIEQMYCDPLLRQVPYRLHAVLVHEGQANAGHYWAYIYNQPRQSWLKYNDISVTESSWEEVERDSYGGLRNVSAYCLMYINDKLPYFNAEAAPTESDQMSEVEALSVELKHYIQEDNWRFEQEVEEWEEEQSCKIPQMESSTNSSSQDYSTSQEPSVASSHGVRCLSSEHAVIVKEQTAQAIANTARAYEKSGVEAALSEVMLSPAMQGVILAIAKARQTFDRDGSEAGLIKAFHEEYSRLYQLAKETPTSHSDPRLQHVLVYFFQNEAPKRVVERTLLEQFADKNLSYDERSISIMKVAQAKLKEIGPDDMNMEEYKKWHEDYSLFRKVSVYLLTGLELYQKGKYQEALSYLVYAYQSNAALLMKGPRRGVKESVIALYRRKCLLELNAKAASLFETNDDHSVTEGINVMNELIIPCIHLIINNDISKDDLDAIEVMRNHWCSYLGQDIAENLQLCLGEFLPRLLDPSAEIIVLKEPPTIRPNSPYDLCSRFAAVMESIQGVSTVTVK
# Method in brief: as §1
structure (smiles),measurement,setting,value
O=C(CCl)N1c2ccccc2NC(=O)C12CCCC2,log2 ratio of Biotin-Ahx-Ub-VS probe labelling,USP19,-0.0862
same,log2 ratio of Biotin-Ahx-Ub-VS probe labelling,USP24,-2.66 (active)
same,log2 ratio of Biotin-Ahx-Ub-VS probe labelling,USP25,-0.252
same,log2 ratio of Biotin-Ahx-Ub-VS probe labelling,USP28,-0.397

# From the supplement of paper PMC11732987, “Enantioselective OTUD7B fragment discovery through chemoproteomics screening and high-throughput optimisation” (Communications Chemistry, 2025)
